Screening results deposited in PubChem BioAssay by National Center for Advancing Translational Sciences (NCATS).
Most compounds without a hit are left out; they make up all but 18% or so of the library.
Gal4-VP16 FLuc: counter-screen for ROR gamma inhibitors: Gal4-VP16 reporter. AID 2546. Drosophila S2 Gal4-VP16 UAS-luciferase, luminescence, 20 h. hit rate 3.5% among 310,000. Potency, µM (top dose mostly 53.6 µM), for the others: top-dose activity, negative = inhibition, actives largely listed as inhibitors;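 also: Gal4-VP16 expression switched on by copper sulfate through the metallothionein promoter; potency is read from the fitted curve at half-maximal effect; nearly all actives have a fitted effect of over 50% in size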
DT40 TDP1 CPT: DT40-hTDP1 cell growth loss with CPT | Potency, µM (series often up to 46.2 µM), for inactives: top-dose activity change, negative = growth inhibition, most hits filed as inhibitors | chicken DT40 Tdp1-/-;hTDP1 cells + 20 nM CPT, ATP luminescence, 48 h | hit rate 12% among 420,000; also: potency is read from the fitted curve at half-maximal effect; nearly all actives have a fitted effect of over 55% in size
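Chicken DT40 Tdp1-/- cells stably complemented with human TDP1 were seeded at 400 cells/well in medium containing 20 nM camptothecin, exposed to pin-transferred compounds, and grown at 37 °C for at least 48 hr. Viability was read as ATP luminescence.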
IL-1B inflam inh: inflammasome signaling inhibition, IL-1 beta readout. THP-1 LPS/ATP IL-1B secretion, AlphaLISA, 16 h; active compounds read low. activity change, % at 57.5 µM. hit rate 4.7% among 360,000. AID 743279; in the data active = activity change below about -50%; inconclusive = mostly about -30% to -49%
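THP-1 cells pretreated 1 hr with compounds (up to 57.5 uM final), then stimulated with LPS (250 ng/mL final) plus ATP (1.25 mM final); secreted IL-1B measured by AlphaLISA after 16 hr, decreased signal indicating inhibition.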
DT40 TDP1 no CPT: qHTS for Inhibitors of human tyrosyl-DNA phosphodiesterase 1 (TDP1): qHTS in cells in absence of CPT | DT40 Tdp1-/- hTDP1 cells, no CPT, ATP luminescence, 48 h | Potency, µM (top dose mostly 46.2 µM), inactives show top-dose activity change, negative = growth inhibition, hits mostly inhibitors | hit rate 15% among 420,000 | AID 686978, 2013; also: potency is read from the fitted curve at half-maximal effect; nearly all actives have a fitted effect of over 55% in size
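A cellular qHTS used chicken DT40 cells lacking endogenous Tdp1 but carrying stably transfected human TDP1. Compounds were applied without camptothecin, and cell growth kinetics were judged by ATP-dependent luminescence after ≥48 hr.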
RORgamma inh: blocks mouse ROR gamma transcriptional activity. Potency, µM (doses to about 53.6 µM), inactives show top-dose activity change, negative = inhibition, actives largely listed as inhibitors. hit rate 5.4% among 310,000. Drosophila S2 Gal4-RORgamma UAS-luciferase reporter, 20 h. AID 2551; also: potency is read from the fitted curve at half-maximal effect; nearly all actives have a fitted effect of over 60% in size
Target sequence (P51450 whole entry, looked up, the tested form may be a part): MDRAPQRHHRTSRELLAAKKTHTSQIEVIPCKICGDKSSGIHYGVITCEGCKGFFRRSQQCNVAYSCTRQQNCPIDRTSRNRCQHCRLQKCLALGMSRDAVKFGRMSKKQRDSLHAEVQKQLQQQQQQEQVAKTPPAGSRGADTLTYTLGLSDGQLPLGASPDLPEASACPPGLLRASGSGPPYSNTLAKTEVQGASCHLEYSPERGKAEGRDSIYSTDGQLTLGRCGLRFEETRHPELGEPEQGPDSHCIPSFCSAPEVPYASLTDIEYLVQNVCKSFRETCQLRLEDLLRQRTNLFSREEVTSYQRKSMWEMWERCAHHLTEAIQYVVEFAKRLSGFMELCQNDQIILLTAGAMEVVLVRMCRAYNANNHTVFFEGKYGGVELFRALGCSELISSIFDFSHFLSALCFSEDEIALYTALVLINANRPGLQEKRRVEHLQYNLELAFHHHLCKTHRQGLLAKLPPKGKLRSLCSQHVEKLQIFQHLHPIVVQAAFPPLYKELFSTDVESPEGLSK
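Luciferase reporter read in Schneider cells carrying Gal4-RORγ (mouse) and UAS-Photinus luciferase; cells given compound 1 h before 700 uM copper sulfate induction, then incubated 20 h at ambient temperature.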
LDHA inh: blocks human lactate dehydrogenase A. hit rate 0.15% among 480,000. purified LDHA, NADH/diaphorase-resazurin fluorescence; active compounds read low. AID 1347041. activity change, % (values are at about 110 or 230 µM). P00338; in the data active = activity change below about -30%; inconclusive = mostly about -25% to -30%;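 also: plate controls were DMSO wells for no effect and wells without enzyme for full effect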
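Remaining NADH was detected by diaphorase (0.133 mg/mL) converting 37 µM resazurin to fluorescent resorufin, read at 0 and 20 minutes. The preceding 5-minute room-temperature reaction used 2 nM LDHA, 0.2 mM sodium pyruvate and 0.06 mM NADH at pH 7.4.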
The depositor's hits bear a star; ? = inconclusive; / = not tested or not shown; [ ] = remark or other dose. Unless noted, calls follow the shape of the dose curve; as a rule, active = well fitted curve in the direction sought with a large enough effect; inconclusive = small, poorly fitted or top-dose-only effect, or another doubt; inactive = no such curve, though single readings can be large; an effect the other way counts as inactive or inconclusive. Unless noted, % is scaled to controls: 0 for no effect and ±100 for the full control effect.

SMILES | Gal4-VP16 FLuc | DT40 TDP1 CPT | IL-1B inflam inh | DT40 TDP1 no CPT | RORgamma inh | LDHA inh
CCCOc1cc(C)c(Cl)cc1S(=O)(=O)N1CCCCC1 | / | / | / | / | / | 2
CN(CCCNC(=O)C1CCC(=O)N1Cc1ccccc1Cl)c1ccccc1 (stereo unspecified) | 2% | -21% | -12 | ? | 0% | 3
C/C(=N\Nc1ccc(Cl)cc1C)c1cc2ccccc2s1 | / | / | / | / | / | -2
COc1ccc(C(=O)N2CCC3(CCCN(Cc4ccc(C#N)cc4)C3)CC2)cc1 | -8% | -26% | / | 18µM* | 18% | /
O=C(CCCSc1ccccc1)Nc1ccc(Cl)c(S(=O)(=O)N2CCOCC2)c1 | / | 16µM* | -3 | 18µM* | / | 1
COc1c(C(=O)Nc2ccc(Cc3ccncc3)cc2)ccc2ccccc12 | ? | ? | -14 | 23µM* | ? | 0
c1ccc(CC2CCN(c3ncnc4sccc34)CC2)cc1 | 4µM* | 5.2µM* | -51* | 2.6µM* | 10µM* | -1
COc1ccc2cc(C(=O)/C=C/c3cccs3)ccc2c1 | / | / | / | / | / | 6
COC(=O)C1(C(=O)OC)CCC(=O)CC1c1ccccc1 (stereo unspecified) | / | / | / | / | / | 2
O=C(N/N=C/c1ccccn1)c1cc[n+]([O-])cc1 | / | / | / | / | / | 4
Cn1c(C(=O)Nc2cccc3cccnc23)c(Cl)c2ccccc21 | / | / | / | / | / | -9
CC(C)(CNC(=O)c1cc(-c2ccccc2F)on1)N1CCOCC1 | / | / | / | / | / | 5
CCOC(=O)c1c(N)sc2c1CCN(Cc1ccccc1)C2 | 10% | ? | / | 15µM* | -24% | -2
COc1ccc(OC)c(N=c2oc3cc(O)ccc3cc2C(N)=O)c1 | -5% | 15µM* | -23 | ? | 24% | -1
Cc1ccccc1CN1C(=O)c2ccccc2S(=O)c2ccc(C(=O)NCc3ccc4c(c3)OCO4)cc21 (stereo unspecified) | / | 6% | / | 0% | / | -2
COc1cccc(OC)c1C(=O)Nc1cccc(-c2nc3ccc(C)cc3o2)c1 | / | / | / | / | / | 1
O=C(c1cc2ccccc2o1)N1CCN(C/C=C/c2ccccc2)CC1 | -7% | 15µM* | -55* | ? | 12% | -3
CCOc1ccccc1N(C)C(=O)CCS(=O)(=O)c1ccc2c(c1)NC(=O)C(C)S2 (stereo unspecified) | -7% | ? | 6 | 21µM* | 26% | -3
OCCN1CCN(C(=S)c2ccc(Cl)c(Cl)c2)CC1 | / | 18µM* | -11 | 18µM* | 6%[0.365 µM] | 2
CC1CC(N(C(=O)c2ccco2)c2ccccc2)c2ccccc2N1 (stereo unspecified) | -2% | ? | 0 | 15µM* | 3% | 6
CCCCC(=O)NNC(=S)NC(=O)c1cccc([N+](=O)[O-])c1 | 0.89µM* | 23µM* | 50 | ? | 1µM* | -3
COc1cccc(N(CC(=O)NCCSCc2ccco2)S(=O)(=O)c2ccccc2)c1 | -10% | -25% | -13 | ? | 29% | -2
Cc1ccc(NCC(=O)Nc2cccc(S(=O)(=O)N(C)C)c2)cc1S(=O)(=O)N1CCCCCC1 | / | 8.2µM* | ? | 7.3µM* | / | -1
CSc1cccc(NC(=O)c2cc(=O)c(OCc3ccccc3F)co2)c1 | / | / | / | / | / | 0
CCN(CC)CCn1c(NCc2ccc(C)o2)nc2ccccc21 | 3% | ? | -16 | ? | 0.5µM* | 0
SMILES | Gal4-VP16 FLuc | DT40 TDP1 CPT | IL-1B inflam inh | DT40 TDP1 no CPT | RORgamma inh | LDHA inh
COc1ccc2cc(C(=O)NCc3ccccc3)c(=Nc3ccc(C(=O)O)cc3)oc2c1 | ? | ? | 9 | 13µM* | ? | 1
COc1ccc(-c2nc(-c3ccc(Br)o3)no2)cc1 | -25% | 6% | 11 | -26% | ? | -13
COC(=O)c1nnn(-c2nonc2N)c1COc1ccc(C=O)cc1OC | 2% | 15µM* | 4 | 9.2µM* | -1% | 1
Cc1ccc2nc(NNC(=O)c3ccc4c(c3)OCCO4)sc2c1 | ? | -21% | 14 | ? | 4.5µM* | 1
Cc1c(C(=O)N2CCOCC2)oc2c1-c1nn(CC(=O)NCc3cccc(F)c3)cc1CC2 | / | ? | / | ? | / | 26
CCOc1ccc(N2CC(c3nc(-c4cc(OC)c(OC)c(OC)c4)no3)CC2=O)cc1 (stereo unspecified) | / | ? | / | 26µM* | / | 1
Cc1cccc(NC(=O)c2nc[nH]c2C(=O)Nc2cccc(C)c2)c1 | 2.8µM* | ? | 3 | 10µM* | 1.4µM* | -5
COC(=O)NC(=S)Nc1ccc(Oc2ccc(Cl)cc2)c(Cl)c1 | 5µM* | ? | 27 | ? | 4.5µM* | -1
CNc1ncnc2c1ncn2[C@H]1CN(Cc2ccc(-c3ccccc3)cc2)C[C@@H](CO)O1 | / | ? | 1 | 23µM* | / | -5
Cc1cc(NC(=O)COC(=O)c2cc([N+](=O)[O-])ccc2N2CCOCC2)ccc1Br | / | ? | ? | 16µM* | / | 8
N#Cc1c(NC(=O)c2ccnn2C(F)F)sc2c1CCCCC2 | / | / | / | / | / | 1
O=C1CC(c2ccc3c(c2)OCO3)c2cc3c(cc2N1)OCO3 (stereo unspecified) | 17% | -29% | -20 | ? | 2% | -2
COCCN1C(=O)NC(c2cccc(Cl)c2Cl)C(C(=O)Nc2cc(C)on2)=C1C (stereo unspecified) | / | / | / | / | / | -4
COc1ccc(Cn2c(C3CCCCC3)nc3c(c(=O)c4ccccc4n3C)c2=O)cc1 | -4% | ? | 20 | 16µM* | -13% | -8
Cc1nn(-c2ccc(Cl)nn2)c2c1C(c1ccc(OCC(N)=O)cc1)CC(=O)N2 (stereo unspecified) | / | / | / | / | / | 3
COc1ccc(-n2c(/C=C/c3cccc4ccccc34)nc3ccccc3c2=O)cc1OC | / | ? | / | 15µM* | / | -17
CCOC(=O)c1cnc2ccc(OC)cc2c1NCCN1CCOCC1 | / | -29% | -17 | ? | / | 1
O=C(CCC(=O)OCC(=O)c1cccc([N+](=O)[O-])c1)Nc1cccc(Cl)c1Cl | 11% | 15% | 13 | -1% | 15% | -9
CCCc1nc2cc(C)c(Br)c(C)n2c1CC1CCCCC1 | / | 4.1µM* | ? | 2.9µM* | / | 3
